# Data taken from the supplement of paper PMC8728848.
# The entries come from a sample that favours the strongest signals as a whole.
# B1: rAAL (Agrocybe aegerita), Q6WY08 (protein)
# chain: MQGVNIYNISAGTSVDLAAPVTTGDIVTFFSSALNLNAGAGNPNNTTLNLFAENGAYLLHIAFRLQENVIIFNSRQPDGPWLVEQAVSDVANQFAGIDGKAMVTVFDHGDKYQVVINEKTVIQYTKQISGLTLSLSYNATEETSIFSTVVEAVTYTGLALEHHHHHH
# Experiments:
# Experiment in all cases: glycan array binding signal (z-score within array); higher = stronger binding
# Conditions in all cases: glycan notation: IUPAC condensed, linker removed; mutation: R85A
# [1] = target: Fuc(a1-2)Gal(b1-3)GlcNAc(b1-2)Man(a1-3)[Fuc(a1-2)Gal(b1-3)GlcNAc(b1-2)Man(a1-6)]Man(b1-4)GlcNAc(b1-4)GlcNAc
# How it was run: (§1)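 Glycan array data were curated from 3228 arrays in the Consortium for Functional Glycomics database and kept only where the protein sequence was available. Glycan names were converted to IUPAC-condensed notation, and columns mapping to the same glycan were averaged. The binding signal is a within-array Z-score, averaged across arrays of the same protein sequence at different concentrations or buffers and across linkers. Negative Z-scores can be read as non-binding.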
# [2] = target: Fuc(a1-2)Gal6S(b1-4)Glc
# How it was run: as §1
# [3] = target: Fuc(a1-2)[Gal(a1-3)]Gal(b1-3)GlcNAc(b1-2)Man(a1-3)[Fuc(a1-2)[Gal(a1-3)]Gal(b1-3)GlcNAc(b1-2)Man(a1-6)]Man(b1-4)GlcNAc(b1-4)GlcNAc
# How it was run: as §1
# [4] = target: Fuc(a1-2)[Gal(a1-3)]Gal(b1-4)GlcNAc
# How it was run: as §1
# [5] = target: Fuc(a1-3)[Gal(b1-4)]Glc6S
# How it was run: as §1
# [6] = target: Fuc(a1-3)[Gal(b1-4)]GlcNAc(b1-3)Gal(b1-3)[Fuc(a1-4)]GlcNAc
# How it was run: as §1
# [7] = target: Gal(a1-3)Gal(b1-4)Glc
# How it was run: as §1
# [8] = target: Gal(a1-4)Gal(b1-4)Glc
# How it was run: as §1
# [9] = target: Gal(b1-3)Gal(b1-4)GlcNAc(b1-2)Man(a1-3)[Gal(b1-3)Gal(b1-4)GlcNAc(b1-2)Man(a1-6)]Man(b1-4)GlcNAc(b1-4)GlcNAc
# How it was run: as §1
# [10] = target: Gal(b1-3)GlcNAc(b1-2)Man(a1-3)[Gal(b1-3)GlcNAc(b1-2)Man(a1-6)]Man(b1-4)GlcNAc(b1-4)GlcNAc
# How it was run: as §1
# [11] = target: Gal(b1-3)GlcNAc(b1-3)Gal(b1-4)GlcNAc(b1-6)[Gal(b1-3)GlcNAc(b1-3)]Gal(b1-4)Glc
# How it was run: as §1
# [12] = target: Gal3S(b1-3)GalNAc
# How it was run: as §1
# [13] = target: Gal3S(b1-3)GlcNAc
# How it was run: as §1
# [14] = target: Gal3S(b1-4)Glc
# How it was run: as §1
# [15] = target: Gal3S(b1-4)Glc6S
# How it was run: as §1
# [16] = target: Gal3S(b1-4)GlcNAc6S
# How it was run: as §1
# [17] = target: Gal4S6S(b1-4)GlcNAc
# How it was run: as §1
# [18] = target: Gal6S(b1-4)Glc6S
# How it was run: as §1
# [19] = target: GlcNAc(b1-2)Man(a1-3)[GlcNAc(b1-2)Man(a1-6)]Man(b1-4)GlcNAc(b1-4)GlcNAc
# How it was run: as §1
# [20] = target: GlcNAc(b1-3)Gal(b1-4)GlcNAc(b1-3)Gal(b1-4)GlcNAc
# How it was run: as §1
# [21] = target: Neu5Ac(a2-3)Gal(b1-4)Glc
# How it was run: as §1
# [22] = target: Neu5Ac(a2-3)GalNAc
# How it was run: as §1
# [23] = target: Neu5Ac(a2-6)Gal(b1-4)GlcNAc(b1-3)GalNAc
# How it was run: as §1
# [24] = target: Neu5Ac(a2-8)Neu5Ac
# How it was run: as §1
binder,measurement,setting,value
B1,glycan array binding signal (z-score),[1],-0.123
same,glycan array binding signal (z-score),[2],-0.131
same,glycan array binding signal (z-score),[3],-0.093
same,glycan array binding signal (z-score),[4],-0.127
same,glycan array binding signal (z-score),[5],-0.13
same,glycan array binding signal (z-score),[6],-0.132
same,glycan array binding signal (z-score),[7],1.02
same,glycan array binding signal (z-score),[8],-0.133
same,glycan array binding signal (z-score),[9],9.2
same,glycan array binding signal (z-score),[10],-0.072
same,glycan array binding signal (z-score),[11],0.051
same,glycan array binding signal (z-score),[12],14.6
same,glycan array binding signal (z-score),[13],3.42
same,glycan array binding signal (z-score),[14],3.77
same,glycan array binding signal (z-score),[15],4.38
same,glycan array binding signal (z-score),[16],0.209
same,glycan array binding signal (z-score),[17],-0.136
same,glycan array binding signal (z-score),[18],-0.121
same,glycan array binding signal (z-score),[19],-0.127
same,glycan array binding signal (z-score),[20],-0.136
same,glycan array binding signal (z-score),[21],0.216
same,glycan array binding signal (z-score),[22],-0.131
same,glycan array binding signal (z-score),[23],1.17
same,glycan array binding signal (z-score),[24],-0.125
